Laboratory results from PubChem BioAssay (EPA / NIEHS).
Some compounds were tested as several samples or in several runs, with calls that do not always agree. Activity calls are given as the source filed them. The calls were made as follows: active = hit-call score of the fitted dose curve at least 0.9, where 1 is the maximum; inactive = score below 0.9.

Columns and labels:
[1] = ATG_ISRE_CIS: Attagene CIS-FACTORIAL HepG2 Assay for human Interferon Regulatory Factor 1 (IRF1) binding to an Interferon-Stimulated Response Element (ISRE) (AID 2282948); settings: HepG2 ISRE cis-reporter (Attagene), mRNA transcription readout; actives raise or lower the signal
Procedure, shortened: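 Transiently transfected HepG2 cells carrying cis-element reporter units, dosed 24 hours. Reporter mRNA quantified by RT-PCR, fluorescent primer extension, HpaI digestion and capillary electrophoresis. Bidirectional fitting relative to DMSO.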

[2] = ATG_M_32_CIS: Attagene CIS-FACTORIAL HepG2 Assay for M32 Transcription Factor (Internal Marker) (AID 2282949); settings: HepG2 Attagene cis-factorial M32 reporter, mRNA; actives raise or lower the signal;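 also: background control marker of the multiplexed CIS panel rather than a real target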
Procedure, shortened: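 HepG2 cells transiently transfected with multiplexed cis-regulated reporter units, dosed 24 h. Reporter mRNA quantified by RT-PCR, 6-FAM labelling, HpaI digestion and capillary electrophoresis; bidirectional fit vs DMSO.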

[3] = ATG_M_06_CIS: Attagene CIS-FACTORIAL HepG2 Assay for M06 Transcription Factor (Internal Marker) (AID 2282950); settings: HepG2 Attagene CIS-FACTORIAL M06 internal marker reporter; actives raise or lower the signal
Procedure, shortened: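 Measured 24 h post-dosing in transiently transfected HepG2 cells, this internal-marker endpoint reports reporter mRNA via RT-PCR with fluorescent primer extension and capillary electrophoresis. DMSO served as negative control and baseline for bidirectional fitting.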

[4] = target: Hypoxia-inducible factor 1-alpha (Homo sapiens) (UniProt Q16665); experiment: ATG_HIF1a_CIS: Attagene CIS-FACTORIAL HepG2 Assay for human Hypoxia Inducible Factor 1 (HIF1A) (AID 2282951); settings: HepG2 Attagene cis-factorial HIF1a reporter transcription; actives raise or lower the signal
Procedure, shortened: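 Activity is fitted in both directions relative to DMSO. Reporter transcripts are read by RT-PCR, fluorescent primer extension and capillary electrophoresis after 24 h chemical treatment. The cells are HepG2 carrying transiently transfected cis-element-driven reporter units responding to endogenous factors.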

[5] = target: Heat shock factor protein 1 (Homo sapiens) (UniProt Q00613); experiment: ATG_HSE_CIS: Attagene CIS-FACTORIAL HepG2 Assay for human Heat Shock Transcription Factor 1 (HSE) (AID 2282953); settings: HepG2 HSE cis-reporter, Attagene RNA transcription; actives raise or lower the signal
Procedure, shortened: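 Reporter mRNA induction in HepG2 is measured 24 h after dosing, using transiently transfected multiplexed cis-regulated reporter units. Signal comes from capillary electrophoresis of labelled RT-PCR products, with DMSO as negative control.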

[6] = ATG_MRE_CIS: Attagene CIS-FACTORIAL HepG2 Assay for human Metal Responsive Element (MRE) (AID 2282954); settings: HepG2 MRE cis-reporter transcription, Attagene multiplex; actives raise or lower the signal
Procedure, shortened: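 Transient MRTU transfection of HepG2 (FuGene 6); 24 h dosing; total RNA → oligo(dT) RT, PCR, 6-FAM primer extension, HpaI cut, CE. Bidirectional fit vs DMSO.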

[7] = target: Paired box protein Pax-6 (Homo sapiens) (UniProt P26367); experiment: ATG_Pax6_CIS: Attagene CIS-FACTORIAL HepG2 Assay for human Paired Box 6 (PAX6) (AID 2282956); settings: HepG2 CIS-FACTORIAL PAX6 reporter transcription, RNA readout; actives raise or lower the signal
Procedure, shortened: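 HepG2 cells transiently transfected with cis-promoter-driven multiplexed reporter units sensing endogenous transcription factor activity; 24 h chemical exposure. Reporter mRNA quantified by RT-PCR, 6-FAM labelling, HpaI digestion and capillary electrophoresis; bidirectional fit versus DMSO baseline.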

[8] = ATG_PXRE_CIS: Attagene CIS-FACTORIAL HepG2 Assay for human Pregnane X Receptor Element (PXRE) (AID 2282957); settings: HepG2 Attagene CIS-FACTORIAL PXRE reporter, mRNA; actives raise or lower the signal
Procedure, shortened: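 Cis-element reporter mRNA in human hepatoma HepG2 cells is measured 24 h post-dosing by RT-PCR, primer-extension labeling and capillary electrophoresis; gain or loss of signal is fitted relative to DMSO.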

[9] = ATG_RORE_CIS: Attagene CIS-FACTORIAL HepG2 Assay for human RAR-related Orphan Receptor Element (RORE) (AID 2282959); settings: HepG2 Attagene cis-factorial RORE reporter, mRNA; actives raise or lower the signal
Procedure, shortened: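 RORE reporter transcripts reflecting endogenous factor activity were read after 24 h compound exposure of transfected HepG2 cells, using reverse transcription, PCR, fluorescent labelling and capillary electrophoresis sizing. Gain or loss fitted against DMSO.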

[10] = ATG_Sox_CIS: Attagene CIS-FACTORIAL HepG2 Assay for human SRY-box transcription factor (SOX) (AID 2282960); settings: HepG2 Attagene cis-factorial SOX reporter, mRNA; actives raise or lower the signal
Procedure, shortened: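 Reporter transcripts, measured by RT-PCR and capillary electrophoresis of labelled fragments, report endogenous SOX transcription factor activity. Transiently transfected human HepG2 cells receive chemical for 24 h; changes in either direction are fitted relative to DMSO.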

[11] = ATG_SREBP_CIS: Attagene CIS-FACTORIAL HepG2 Assay for human Sterol Regulatory Element Binding (SREBP) (AID 2282962); settings: HepG2 Attagene cis-factorial SREBP reporter, mRNA; actives raise or lower the signal
Procedure, shortened: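 HepG2 cells transiently transfected with multiplexed cis-promoter reporter units sensing endogenous transcription factors; reporter mRNA measured 24 h after dosing by RT-PCR, 6-FAM labeling, HpaI digestion and capillary electrophoresis. Bidirectional fit versus DMSO.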

[12] = target: Signal transducer and activator of transcription 3 (Homo sapiens) (UniProt P40763); experiment: ATG_STAT3_CIS: Attagene CIS-FACTORIAL HepG2 Assay for human Signal Transducer and Activator of Transcription 3 (STAT3) (AID 2282963); settings: HepG2, Attagene cis-factorial STAT3 reporter transcription; actives raise or lower the signal
Procedure, shortened: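 Endogenous STAT3-responsive cis-element activity was read in transiently transfected HepG2 cells after 24 h treatment. Reporter transcripts were quantified via RT-PCR and capillary electrophoresis, with DMSO as negative control and bidirectional curve fitting.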

[13] = ATG_TA_CIS: Attagene CIS-FACTORIAL HepG2 Assay for human TA Basal Promoter (AID 2282964); settings: HepG2 Attagene CIS-factorial TA basal promoter reporter; actives raise or lower the signal
Procedure, shortened: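 Cis-factorial format in HepG2: reporters report endogenous factors, not chimeric Gal4 fusions. After 24 h treatment, reporter transcripts were measured by RT-PCR-capillary electrophoresis fluorescence, analysed bidirectionally versus DMSO.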

[14] = ATG_TCF_b_cat_CIS: Attagene CIS-FACTORIAL HepG2 Assay for human T-Cell-Factor with beta-catenin (TCF/b-cat) (AID 2282965); settings: HepG2 TCF/beta-catenin cis-reporter transcription, actives raise or lower the signal
Procedure, shortened: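 Measured: reporter mRNA in HepG2 transiently transfected with cis-promoter reporter units, 24 h after chemical addition. Fitting was bidirectional, DMSO as negative control.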

[15] = ATG_TAL_CIS: Attagene CIS-FACTORIAL HepG2 Assay for human TAL Basal Promoter (AID 2282966); settings: HepG2 Attagene cis-factorial TAL promoter reporter; actives raise or lower the signal;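 also: background control endpoint measuring basal TAL promoter reporter mRNA not a specific factor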
Procedure, shortened: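 In this cell-based multiplex, HepG2 liver cells bearing cis-promoter reporter constructs are dosed for 24 hours. Total RNA is reverse-transcribed and amplified, labelled fragments are sized by capillary electrophoresis, and signal changes are fitted bidirectionally versus DMSO.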

[16] = ATG_TGFb_CIS: Attagene CIS-FACTORIAL HepG2 Assay for human Transforming Growth Factor (TGF) (AID 2282967); settings: HepG2 Attagene CIS TGFb reporter, mRNA transcription; actives raise or lower the signal
Procedure, shortened: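 Multiplexed cis-reporter HepG2 system, 24 h treatment; mRNA induction read by fluorescence after RT-PCR and CE; DMSO negative control, bidirectional curve fitting.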

[17] = target: Transcription factor Sp1 (Homo sapiens) (UniProt P08047); experiment: ATG_Sp1_CIS: Attagene CIS-FACTORIAL HepG2 Assay for human Specificity Protein 1 (Sp1) (AID 2282961); settings: HepG2 Sp1 cis-reporter transcription, actives raise or lower the signal
Procedure, shortened: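 Read-out is reporter transcript level, measured by RT-PCR and fluorescent capillary electrophoresis after 24 h chemical treatment. System: transiently transfected HepG2 cells reporting endogenous transcription factor activity; gain or loss fitted against DMSO baseline.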

[18] = ATG_PBREM_CIS: Attagene CIS-FACTORIAL HepG2 Assay for human Phenobarbital-responsive Enhancer Module (PBREM) (AID 2282955); settings: HepG2 PBREM cis-reporter, Attagene multiplexed transcription; actives raise or lower the signal
Procedure, shortened: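 Endogenous transcription factor activity was read from reporter transcripts in transiently transfected human HepG2 liver cells after 24 h dosing. RT-PCR products were fluorescently labelled, HpaI-cut and sized by capillary electrophoresis; activity fitted bidirectionally against DMSO baseline.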

Sequence of Heat shock factor protein 1 (Homo sapiens) (Q00613 whole entry, looked up): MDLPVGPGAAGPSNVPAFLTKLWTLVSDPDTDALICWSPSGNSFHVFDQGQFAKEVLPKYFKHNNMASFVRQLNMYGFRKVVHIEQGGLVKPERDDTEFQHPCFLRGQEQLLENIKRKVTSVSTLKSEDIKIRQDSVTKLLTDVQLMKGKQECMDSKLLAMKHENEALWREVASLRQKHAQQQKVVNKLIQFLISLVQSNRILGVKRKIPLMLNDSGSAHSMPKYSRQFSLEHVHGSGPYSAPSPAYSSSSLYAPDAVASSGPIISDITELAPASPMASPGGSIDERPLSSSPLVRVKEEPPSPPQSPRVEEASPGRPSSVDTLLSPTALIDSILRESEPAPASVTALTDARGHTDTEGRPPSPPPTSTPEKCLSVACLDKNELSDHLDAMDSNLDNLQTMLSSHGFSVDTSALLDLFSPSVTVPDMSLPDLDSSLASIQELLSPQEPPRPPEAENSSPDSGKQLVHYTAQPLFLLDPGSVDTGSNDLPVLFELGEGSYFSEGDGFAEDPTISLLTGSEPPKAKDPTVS
Sequence of Paired box protein Pax-6 (Homo sapiens) (P26367 whole entry, looked up): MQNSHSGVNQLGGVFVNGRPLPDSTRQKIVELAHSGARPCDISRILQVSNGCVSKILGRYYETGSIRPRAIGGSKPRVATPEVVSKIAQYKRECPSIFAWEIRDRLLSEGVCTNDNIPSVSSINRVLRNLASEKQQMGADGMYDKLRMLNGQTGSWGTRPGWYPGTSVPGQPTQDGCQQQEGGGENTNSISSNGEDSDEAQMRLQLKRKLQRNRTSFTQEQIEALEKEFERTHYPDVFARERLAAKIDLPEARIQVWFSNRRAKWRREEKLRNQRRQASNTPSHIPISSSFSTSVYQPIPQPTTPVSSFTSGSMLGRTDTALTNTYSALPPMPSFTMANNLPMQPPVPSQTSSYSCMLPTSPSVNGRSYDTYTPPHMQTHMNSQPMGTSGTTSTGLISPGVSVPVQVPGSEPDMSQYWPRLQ
Sequence of Hypoxia-inducible factor 1-alpha (Homo sapiens) (Q16665 whole entry, looked up): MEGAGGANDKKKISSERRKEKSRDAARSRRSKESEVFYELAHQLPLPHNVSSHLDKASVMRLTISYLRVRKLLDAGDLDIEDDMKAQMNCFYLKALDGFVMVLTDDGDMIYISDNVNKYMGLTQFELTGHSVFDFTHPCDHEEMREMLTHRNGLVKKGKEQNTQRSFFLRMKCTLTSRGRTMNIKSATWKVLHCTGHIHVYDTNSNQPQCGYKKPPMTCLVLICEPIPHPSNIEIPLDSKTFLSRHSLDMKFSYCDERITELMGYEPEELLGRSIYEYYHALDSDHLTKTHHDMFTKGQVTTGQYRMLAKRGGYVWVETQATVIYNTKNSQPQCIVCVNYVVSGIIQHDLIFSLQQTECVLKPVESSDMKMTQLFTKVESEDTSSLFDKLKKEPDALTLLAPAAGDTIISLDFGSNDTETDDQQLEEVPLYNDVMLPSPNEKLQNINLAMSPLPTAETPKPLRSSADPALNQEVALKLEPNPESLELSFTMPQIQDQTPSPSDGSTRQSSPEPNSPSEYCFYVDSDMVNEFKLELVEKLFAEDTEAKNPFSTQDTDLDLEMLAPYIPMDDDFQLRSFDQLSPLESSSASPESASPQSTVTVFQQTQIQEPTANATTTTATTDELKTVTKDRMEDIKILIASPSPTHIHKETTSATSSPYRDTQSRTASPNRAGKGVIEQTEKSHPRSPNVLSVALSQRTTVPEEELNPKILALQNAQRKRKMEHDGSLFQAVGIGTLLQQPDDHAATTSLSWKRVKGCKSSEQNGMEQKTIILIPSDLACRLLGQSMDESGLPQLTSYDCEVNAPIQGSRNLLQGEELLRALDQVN
Sequence of Transcription factor Sp1 (Homo sapiens) (P08047 whole entry, looked up): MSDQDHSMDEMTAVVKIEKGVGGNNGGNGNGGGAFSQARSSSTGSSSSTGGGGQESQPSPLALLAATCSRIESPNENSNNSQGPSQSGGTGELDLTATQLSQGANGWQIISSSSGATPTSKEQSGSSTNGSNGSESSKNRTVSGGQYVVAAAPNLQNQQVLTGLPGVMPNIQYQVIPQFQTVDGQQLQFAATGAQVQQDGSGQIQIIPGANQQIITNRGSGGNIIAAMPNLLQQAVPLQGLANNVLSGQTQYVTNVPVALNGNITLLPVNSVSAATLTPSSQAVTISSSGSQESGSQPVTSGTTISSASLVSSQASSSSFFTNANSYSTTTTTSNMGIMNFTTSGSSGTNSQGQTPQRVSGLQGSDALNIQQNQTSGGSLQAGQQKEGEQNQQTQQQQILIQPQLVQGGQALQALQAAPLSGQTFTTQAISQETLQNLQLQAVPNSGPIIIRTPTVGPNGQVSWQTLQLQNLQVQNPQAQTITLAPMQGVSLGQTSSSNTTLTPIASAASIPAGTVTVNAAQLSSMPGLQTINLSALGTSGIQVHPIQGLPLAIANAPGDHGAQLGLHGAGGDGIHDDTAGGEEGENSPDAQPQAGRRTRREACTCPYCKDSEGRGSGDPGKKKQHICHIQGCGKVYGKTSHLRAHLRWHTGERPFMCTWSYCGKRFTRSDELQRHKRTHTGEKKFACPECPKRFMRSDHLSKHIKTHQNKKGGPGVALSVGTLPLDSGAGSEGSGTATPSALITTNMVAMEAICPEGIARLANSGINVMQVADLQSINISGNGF
Sequence of Signal transducer and activator of transcription 3 (Homo sapiens) (P40763 whole entry, looked up): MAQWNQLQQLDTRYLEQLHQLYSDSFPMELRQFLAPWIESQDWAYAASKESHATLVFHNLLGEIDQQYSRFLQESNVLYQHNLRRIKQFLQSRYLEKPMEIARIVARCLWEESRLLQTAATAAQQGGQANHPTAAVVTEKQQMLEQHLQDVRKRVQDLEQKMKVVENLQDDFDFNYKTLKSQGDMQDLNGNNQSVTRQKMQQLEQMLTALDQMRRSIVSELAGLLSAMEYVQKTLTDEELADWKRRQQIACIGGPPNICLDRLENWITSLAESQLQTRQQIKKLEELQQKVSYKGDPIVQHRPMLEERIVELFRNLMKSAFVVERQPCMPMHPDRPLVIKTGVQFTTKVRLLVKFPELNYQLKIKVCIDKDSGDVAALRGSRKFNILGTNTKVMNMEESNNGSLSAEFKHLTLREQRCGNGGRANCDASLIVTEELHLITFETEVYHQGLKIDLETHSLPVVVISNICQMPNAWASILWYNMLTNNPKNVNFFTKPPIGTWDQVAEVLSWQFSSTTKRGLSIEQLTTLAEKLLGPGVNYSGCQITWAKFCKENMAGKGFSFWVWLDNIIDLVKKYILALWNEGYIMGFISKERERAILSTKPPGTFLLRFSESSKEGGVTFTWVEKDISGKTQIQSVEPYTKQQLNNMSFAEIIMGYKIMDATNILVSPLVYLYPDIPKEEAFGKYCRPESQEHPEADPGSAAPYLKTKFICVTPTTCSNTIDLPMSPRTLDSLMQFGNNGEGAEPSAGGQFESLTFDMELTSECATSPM

## CS(=O)(=O)c1ccc([C@@H](CC2CCCC2)C(=O)Nc2cnccn2)cc1Cl
[1]
  AC50: 30.2 µM (active)
[2]
  outcome: inactive
[3]
  outcome: inactive
[4]
  AC50: 64.4 µM (active)
[5]
  AC50: 150 µM (active)
[6]
  AC50: 113 µM (active)
[7]
  AC50: 73.9 µM (active)
[8]
  AC50: 1.91 µM (active)
[9]
  AC50: 60.2 µM (active)
[10]
  AC50: 170 µM (active)
[11]
  AC50: 136 µM (active)
[12]
  outcome: inactive
[13]
  AC50: 100 µM (active)
[14]
  AC50: 50.6 µM (active)
[15]
  AC50: 148 µM (active)
[16]
  outcome: inactive

## O=C(c1ccccc1)c1ccccc1
[1]
  outcome: inactive
[2]
  outcome: inactive
[3]
  outcome: inactive
[4]
  outcome: inactive
[5]
  outcome: inactive
[6]
  outcome: inactive
[7]
  outcome: inactive
[8]
  AC50: 51.4 µM (active)
  outcome: inactive
[9]
  outcome: inactive
[10]
  outcome: inactive
[17]
  outcome: inactive
[11]
  outcome: inactive
[12]
  outcome: inactive
[13]
  outcome: inactive
[14]
  outcome: inactive
[15]
  outcome: inactive
[16]
  outcome: inactive

## C=CC(=O)OCC(CO)(COCC(COC(=O)C=C)(COC(=O)C=C)COC(=O)C=C)COC(=O)C=C
[1]
  AC50: 1.29 µM (active)
[2]
  outcome: inactive
[3]
  outcome: inactive
[4]
  AC50: 2.92 µM (active)
[5]
  outcome: inactive
[6]
  AC50: 2.9 µM (active)
[18]
  outcome: inactive
[7]
  AC50: 2.71 µM (active)
[8]
  outcome: inactive
[9]
  AC50: 2.71 µM (active)
[17]
  AC50: 3.37 µM (active)
[11]
  AC50: 2.85 µM (active)
[12]
  outcome: inactive
[13]
  outcome: inactive
[14]
  AC50: 0.426 µM (active)
[15]
  outcome: inactive
[16]
  outcome: inactive

## FC(F)(F)C1(F)C(F)(F)C(F)(F)C(F)(F)C1(F)F
[1]
  outcome: inactive
[2]
  outcome: inactive
[3]
  outcome: inactive
[4]
  outcome: inactive
[5]
  outcome: inactive
[6]
  outcome: inactive
[18]
  outcome: inactive
[7]
  outcome: inactive
[8]
  outcome: inactive
[9]
  outcome: inactive
[10]
  outcome: inactive
[17]
  outcome: inactive
[11]
  outcome: inactive
[12]
  outcome: inactive
[13]
  outcome: inactive
[14]
  outcome: inactive
[15]
  outcome: inactive
[16]
  outcome: inactive
